Experimental data as given in PubChem BioAssay AID720597 (Broad Institute, 2013).
Measured potencies and affinities stand elsewhere.

Target: NAD-dependent protein deacylase sirtuin-5, mitochondrial (Homo sapiens) (UniProt Q9NXA8)
Experiment: blockers of sirtuin-5 peptide desuccinylation – biochemical, fluorescence imaging, cherry-pick, set 6, dose response (AID 720597);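 also: lower AMC signal can also come from blocking the trypsin step; 0% = median of neutral control wells and -100% = median of positive control wells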
Details: Purified SirT5, succinyl-peptide-AMC/trypsin fluorescence; series mostly up to 15 µM; activity change, negative = inhibition: at the top concentration;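 active = fitted half-maximal dose no more than twice the top valid tested dose, for compounds that lower signal; inconclusive = fit invalid, or curve flat with activity between -70 and -30; inactive = potency past limit, curve flat within ±30, or signal increasing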

Chain of NAD-dependent protein deacylase sirtuin-5, mitochondrial (Homo sapiens) (Q9NXA8 whole entry, looked up): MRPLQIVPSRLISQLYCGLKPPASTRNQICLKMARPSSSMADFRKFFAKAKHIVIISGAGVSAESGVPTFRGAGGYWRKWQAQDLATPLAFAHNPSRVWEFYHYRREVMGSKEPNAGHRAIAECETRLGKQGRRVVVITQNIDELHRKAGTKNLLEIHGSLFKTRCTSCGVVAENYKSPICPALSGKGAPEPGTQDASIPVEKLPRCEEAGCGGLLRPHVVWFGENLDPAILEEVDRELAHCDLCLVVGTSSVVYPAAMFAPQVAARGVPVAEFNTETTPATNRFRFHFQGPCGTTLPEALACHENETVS

Activity change, negative = inhibition, inactive:
O=S(=O)(N[C@H]1CC[C@H](CCn2cc(-c3cccc(F)c3)nn2)O[C@H]1CO)c1ccc(F)cc1 -26.3%
O=C(NCC[C@@H]1CC[C@H](NC(=O)C2CC2)[C@H](CO)O1)c1cc(Cl)cc(Cl)c1 26.4%
COc1ccc(S(=O)(=O)N(C)C[C@@H]2OCCCC[C@@H](C)Oc3ccc(NS(=O)(=O)c4ccc(F)cc4)cc3C(=O)N([C@@H](C)CO)C[C@H]2C)cc1 -22.5%
Cc1cccc(-c2noc(CN(C(=O)c3ccc(Br)o3)C(C)C)n2)c1 -13.4%
Cc1noc(C)c1NC(=O)Nc1ccc2c(c1)C(=O)N([C@H](C)CO)C[C@H](C)[C@@H](CN(C)C(=O)Nc1ccc(C(F)(F)F)cc1)OCCCC[C@H](C)O2 5.14%
Cc1noc(C)c1S(=O)(=O)N(C)C[C@H]1Oc2ccc(NC(=O)Cn3cnnn3)cc2CC(=O)N([C@H](C)CO)C[C@H]1C 2.62%
Cc1ccc(S(=O)(=O)N(C)C[C@@H]2OCCCC[C@@H](C)Oc3ccc(NS(=O)(=O)c4ccc(F)cc4)cc3C(=O)N([C@@H](C)CO)C[C@H]2C)cc1 11%
COc1cc2c(cc1OC)CN(C(=O)[C@@H]1[C@H]3C(=O)O[C@H](c4ccccc4)[C@H](c4ccccc4)N3[C@H](c3ccc(OCCO)cc3)[C@@]13C(=O)Nc1ccc(C#CCNC(N)=O)cc13)CC2 -12.1%
C[C@H]1CN([C@@H](C)CO)S(=O)(=O)c2ccc(C3=CCCC3)cc2O[C@@H]1CN(C)Cc1ccccc1 -8.23%
O=S(=O)(c1ccc(F)cc1)N1CCCCN2[C@H](CO)[C@H](c3ccc(-c4ccccc4F)cc3)[C@@H]2C1 9.04%
Cc1noc(C)c1NC(=O)Nc1cccc2c1O[C@H](CN(C)Cc1ccc(Oc3ccccc3)cc1)[C@H](C)CN([C@H](C)CO)C2=O -14.9%
CC(C)C#Cc1ccc([C@@H]2[C@@H](CO)N3C(=O)CN(C(=O)c4ccc5c(c4)OCO5)C[C@H]23)cc1 -20.6%
